Measured values published in the supplement of paper PMC10646978.
± gives the standard deviation.

Experiments:
Conditions in all cases: modulator concentration 10 µM
[1] = system: RAW-Dual (murine macrophage reporter line); assay: NF-kB reporter (SEAP) activity fold change vs agonist alone; higher = enhanced NF-kB activity
Procedure, shortened: (§1)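 In 384-well plates holding 50 000 RAW-Dual murine macrophage reporter cells per well, compound at 10 μM final was pre-incubated for 1 hour at 37 °C, after which a PRR agonist was added overnight. Supernatant SEAP read with QUANTI-Blue at 620 nm absorbance reported NF-κB, and Lucia luciferase read with QUANTI-Luc luminescence reported IRF. Fold change values come from dividing each reporter signal by the mean of agonist-only control wells on the same plate, averaged over replicate plates with propagated errors.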

[2] = system: RAW-Dual (murine macrophage reporter line); assay: IRF reporter (Lucia luciferase) activity fold change vs agonist alone; higher = enhanced IRF activity
Procedure, shortened: as §1

[3] = system: RAW-Dual (murine macrophage reporter line); assay: viability score (confluency relative to resting cells, overnight) (fraction); higher = more viable, active = viable (0.7 or more)
Procedure, shortened: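 A compound met the cutoff when both of two confluency masks exceeded 70% of resting cells. Those masks were made with IncuCyte software from IncuCyte images of RAW-Dual macrophages treated overnight at 10 μM final. This is the basis of the viability score, which is confluency relative to resting cells.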

[4] = agonist: CpG ODN 1826 0.5 ug/mL

SMILES | NF-kB reporter [1, 4] | NF-kB reporter ([1]; agonist: LPS 0.1 ug/mL) | NF-kB reporter ([1]; agonist: MPLA […]) | IRF reporter ([2]; agonist: 3'3'-cGAMP 10 ug/mL) | IRF reporter ([2]; agonist: LPS 0.1 ug/mL) | IRF reporter ([2]; agonist: MPLA […]) | viability score [3]
COc1ccc(CC(=O)N2CCC(N3CCC(OC)CC3)CC2)cc1OC | 0.965 ± 0.063 | 1.09 ± 0.087 | 0.893 ± 0.041 | 0.949 ± 0.05 | 1.02 ± 0.11 | 1.08 ± 0.35 | 0.974 (active)
COC(=O)c1ccc(CSc2ccc3nnc(-c4cccc(F)c4)n3n2)o1 | 1 ± 0.08 | 1.18 ± 0.072 | 1.03 ± 0.062 | 0.966 ± 0.035 | 1.05 ± 0.082 | 0.968 ± 0.093 | 0.998 (active)
CCCc1nn(C)c2c(=O)[nH]c(-c3cc(S(=O)(=O)N4CCN(C)CC4)ccc3OCC)nc12 | 0.951 ± 0.23 | 1.03 ± 0.07 | 1 ± 0.068 | 0.928 ± 0.036 | 1.25 ± 0.16 | 1.37 ± 0.22 | 0.986 (active)
NC(Cc1ccccc1)C(=O)O (centres undefined) | 1.29 ± 0.31 | 0.956 ± 0.07 | 0.943 ± 0.071 | 0.911 ± 0.032 | 1.12 ± 0.22 | 1.1 ± 0.1 | 1 (active)
CCc1c2c(nc3ccc(OC(=O)N4CCC(N5CCCCC5)CC4)cc13)-c1cc3c(c(=O)n1C2)COC(=O)[C@]3(O)CC.Cl.O.O.O | 1.06 ± 0.25 | 1.41 ± 0.23 | 1.54 ± 0.55 | 0.866 ± 0.042 | 1.35 ± 0.35 | 1.2 ± 0.16 | 0.975 (active)
Cc1ccc(-c2cc(C(F)(F)F)nn2-c2ccc(S(N)(=O)=O)cc2)cc1 | 0.337 ± 0.026 | 0.481 ± 0.03 | 0.59 ± 0.078 | 1.1 ± 0.091 | 0.848 ± 0.052 | 0.984 ± 0.087 | 0.183 (inactive)
CNC(CC(=O)O)C(=O)O (centres undefined) | 0.986 ± 0.073 | 1.08 ± 0.073 | 0.978 ± 0.028 | 0.943 ± 0.054 | 0.942 ± 0.094 | 0.948 ± 0.078 | 1 (active)
C=C1CCC(NS(=O)(=O)c2ccc(-c3coc(C)n3)cc2)CC1 | 1.04 ± 0.056 | 1.15 ± 0.091 | 1.14 ± 0.062 | 1.22 ± 0.062 | 1.14 ± 0.11 | 1.2 ± 0.17 | 0.834 (active)
COc1cccc(N2C(=O)CN(Cc3ccccc3)C3CS(=O)(=O)CC32)c1 (centres undefined) | 1.43 ± 0.078 | 0.719 ± 0.057 | 1.49 ± 0.093 | 0.322 ± 0.034 | 0.237 ± 0.05 | 0.216 ± 0.075 | 0.832 (active)
CCC(NC(C)C)C(O)c1ccc(O)c(O)c1 (centres undefined) [Prestw-749] | 2.04 ± 0.12 | 1.13 ± 0.092 | 1.34 ± 0.13 | 0.988 ± 0.039 | 0.96 ± 0.051 | 1.08 ± 0.25 | 0.997 (active)
CC(C)Cn1c(=O)n(C)c(=O)c2[nH]cnc21 | 1.41 ± 0.11 | 1.01 ± 0.055 | 1.08 ± 0.026 | 0.849 ± 0.049 | 0.88 ± 0.12 | 0.884 ± 0.21 | 0.983 (active)
CCC(=O)N1c2ccccc2NC2=C(C(=O)CC(c3ccccc3Cl)C2)C1c1ccc(C)cc1 (centres undefined) | 1.02 ± 0.17 | 0.983 ± 0.079 | 0.961 ± 0.15 | 0.837 ± 0.022 | 1.2 ± 0.17 | 1.23 ± 0.36 | 1.01 (active)
CCSc1nnc(NC(=O)C2CC3CCC2C3)s1 (centres undefined) | 0.941 ± 0.058 | 0.969 ± 0.06 | 0.884 ± 0.06 | 1.29 ± 0.098 | 1.4 ± 0.092 | 1.09 ± 0.1 | 0.94 (active)
C=C1C(=O)OC2C1CCC(C)=CCCC1(C)OC21 (centres undefined) | 0.0586 ± 0.0046 | 0.0442 ± 0.0037 | 0.0844 ± 0.008 | 0.0346 ± 0.011 | 0.025 ± 0.0055 | 0.0274 ± 0.0061 | 0.253 (inactive)
CCC1(C)CC(CCN)(c2ccc(C)cc2)CCO1 (centres undefined) | 0.826 ± 0.053 | 1.02 ± 0.08 | 0.992 ± 0.047 | 0.822 ± 0.048 | 0.904 ± 0.06 | 0.843 ± 0.083 | 0.962 (active)
C=CCN1CCCC1CNC(=O)c1cc2nn[nH]c2cc1OC.Cl (centres undefined) | 0.987 ± 0.2 | 1.05 ± 0.16 | 0.962 ± 0.14 | 0.917 ± 0.045 | 1.3 ± 0.31 | 0.93 ± 0.07 | 0.999 (active)
O=C1[C@H](CC[C@H](O)c2ccc(F)cc2)[C@@H](c2ccc(O)cc2)N1c1ccc(F)cc1 | 1.11 ± 0.11 | 1.05 ± 0.051 | 1.29 ± 0.12 | 0.927 ± 0.063 | 0.98 ± 0.084 | 1.21 ± 0.11 | 0.97 (active)
COC(=O)C1C(O)CCC2CN3CCc4c([nH]c5ccccc45)C3CC21.Cl (centres undefined) | 1.19 ± 0.28 | 0.917 ± 0.076 | 0.906 ± 0.058 | 0.92 ± 0.1 | 1.15 ± 0.25 | 1.23 ± 0.15 | 0.995 (active)
CCOC(=O)C1=C(C)NC(C)=C(C(=O)OCC)C1c1ccc(Cl)cc1 | 0.3 ± 0.023 | 0.27 ± 0.019 | 0.748 ± 0.026 | 0.743 ± 0.061 | 0.636 ± 0.084 | 1.67 ± 0.2 | 0.187 (inactive)
C=C(C)CSC1=C(C#N)C(c2ccccc2)CC(=O)N1 (centres undefined) | 1.13 ± 0.091 | 0.954 ± 0.071 | 0.951 ± 0.092 | 0.772 ± 0.025 | 1.03 ± 0.15 | 0.999 ± 0.17 | 1.01 (active)
Clc1cccc(C=Cc2nn3c(Cc4ccccc4)nnc3s2)c1 | 0.885 ± 0.04 | 0.927 ± 0.092 | 1.12 ± 0.06 | 0.86 ± 0.039 | 1.35 ± 0.24 | 1.44 ± 0.43 | 0.987 (active)
CC(C)c1ccc2oc3nc(N)c(C(=O)O)cc3c(=O)c2c1 | 1.2 ± 0.16 | 1.23 ± 0.15 | 0.91 ± 0.052 | 0.858 ± 0.026 | 1.28 ± 0.32 | 1.16 ± 0.18 | 0.993 (active)
CC(=O)Oc1ccccc1C(=O)O | 1.01 ± 0.085 | 1.05 ± 0.079 | 0.959 ± 0.048 | 1.02 ± 0.068 | 0.964 ± 0.044 | 0.884 ± 0.11 | 0.998 (active)
O=C(NN=Cc1c(O)ccc2ccccc12)c1[nH]ncc1I | 1.93 ± 0.15 | 1.24 ± 0.081 | 1.4 ± 0.063 | 0.491 ± 0.021 | 1.32 ± 0.076 | 1.3 ± 0.094 | 0.906 (active)
CC(C)(C)C(=O)Oc1ccc(S(=O)(=O)Nc2ccccc2C(=O)NCC(=O)O)cc1 | 0.755 ± 0.05 | 1.07 ± 0.086 | 1.18 ± 0.063 | 1.1 ± 0.064 | 1.09 ± 0.26 | 1.38 ± 0.47 | 0.972 (active)
CN1c2ccccc2-c2ccccc2C12C=Cc1cc([N+](=O)[O-])ccc1O2 (centres undefined) | 0.385 ± 0.021 | 0.916 ± 0.1 | 0.879 ± 0.07 | 1.09 ± 0.07 | 1.27 ± 0.2 | 1.1 ± 0.12 | 0.999 (active)
COc1ccccc1N1CCN(c2ncnc3c2cnn3-c2cc(C)cc(C)c2)CC1 | 1.2 ± 0.067 | 1.16 ± 0.1 | 1.19 ± 0.042 | 1.01 ± 0.049 | 1.05 ± 0.098 | 1.08 ± 0.16 | 0.997 (active)
